# Experimental data: PubChem BioAssay (EPA / NIEHS)
# Results filed as inconclusive are left out. Activity calls are given as the source filed them. How the source made its calls, unless noted: active means hit-call score of the fitted dose curve at least 0.9, where 1 is the maximum; inactive means score below 0.9.
# How the values were obtained:
# [1] = target: Cellular tumor antigen p53 (Homo sapiens) (UniProt P04637); assay: TOX21_p53_BLA_p2_ratio: Tox21 HCT-116 p53 Agonism Beta-lactamase Assay, Ratio, Phase 2 (AID 2283592; active means hit-call score of the fitted dose curve at least 0.9, where 1 is the maximum)
# Method in brief: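 First, HCT116 reporter cells settle for 5 h at 37C. Next, DMSO compound solutions are pinned in (217-fold dilution) and left 16 h. Finally, CCF4-AM substrate is loaded 2 h at room temperature and the 460/530 nm ratio read.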
# [2] = TOX21_p53_BLA_p3_viability: Viability Assessment in the Tox21 HCT-116 p53 Agonism Beta-lactamase Assay, Phase 3 (AID 2283593; active means hit-call score of the fitted dose curve at least 0.9, where 1 is the maximum;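 further: cells exposed to compound for 16 h before reading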)
# Method in brief: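 Cellular ATP was quantified by CellTiter-Glo luminescence, read after 30 min at room temperature. Beforehand, HCT116 cells (4000/well) received compound 5 h post-seeding, 217-fold diluted from DMSO, then incubated 16 h at 37C.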
# [3] = target: Cellular tumor antigen p53 (Homo sapiens) (UniProt P04637); assay: TOX21_p53_BLA_p3_ratio: Tox21 HCT-116 p53 Agonism Beta-lactamase Assay, Ratio, Phase 3 (AID 2283596; active means hit-call score of the fitted dose curve at least 0.9, where 1 is the maximum)
# Method in brief: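 Cells were seeded at 4000/well, rested 5 h at 37C, then dosed with DMSO compound solutions (217-fold dilution) for 16 h. CCF4-AM substrate was loaded for 2 h at room temperature, and the 460/530 nm emission ratio was fitted for gain of signal versus DMSO.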
# [4] = TOX21_p53_BLA_p4_viability: Viability Assessment in the Tox21 HCT-116 p53 Agonism Beta-lactamase Assay, Phase 4 (AID 2283597; active means hit-call score of the fitted dose curve at least 0.9, where 1 is the maximum;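 further: hits lower the luminescence signal meaning cytotoxicity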)
# Method in brief: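 4000 HCT116 cells per well; 5 h attachment; compounds from DMSO, 217-fold dilution; 16 h at 37C. Then CCF4-AM, 2 h RT, followed by CellTiter-Glo, 30 min RT, luminescence. Decrease = cytotoxicity.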
# [5] = target: Cellular tumor antigen p53 (Homo sapiens) (UniProt P04637); assay: TOX21_p53_BLA_p5_ratio: Tox21 HCT-116 p53 Agonism Beta-lactamase Assay, Ratio, Phase 5 (AID 2283599; active means hit-call score of the fitted dose curve at least 0.9, where 1 is the maximum)
# Method in brief: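 Beta-lactamase reporter ratio (blue 460 nm over green 530 nm, 405 nm excitation) after 2 h CCF4-AM loading, in HCT-116 cells exposed 16 h at 37 C to compounds pinned at 217-fold dilution. Increases relative to DMSO baseline scored.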
# [6] = target: Cellular tumor antigen p53 (Homo sapiens) (UniProt P04637); assay: TOX21_p53_BLA_p4_ratio: Tox21 HCT-116 p53 Agonism Beta-lactamase Assay, Ratio, Phase 4 (AID 2283601; active means hit-call score of the fitted dose curve at least 0.9, where 1 is the maximum)
# Method in brief: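 Signal is the blue/green (460nm/530nm) ratio of cleaved versus uncleaved CCF4-AM substrate, read after 2 h substrate loading. Cells were HCT116 carrying the p53-responsive beta-lactamase reporter, dosed 16 h at 37C, 5% CO2; CellTiter-Glo measured in parallel.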
# [7] = CCTE_Shafer_MEA_dev_firing_rate_mean: CCTE's Neural Network Formation Assay for Mean Firing Rate, Shafer Lab (AID 2284031)
# Method in brief: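 Steps: seed rat cortical cells (1.5 x 10^5/well) with laminin on PEI-coated MEA; dose day 0; record DIV 5/7/9/12, full media and compound exchange after DIV 5 and 9 recordings; compute well-mean firing rate AUC.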
# [8] = CCTE_Shafer_MEA_dev_per_burst_spike_percent: CCTE's Neural Network Formation Assay for Percent of Spikes in a Burst, Shafer Lab (AID 2284032)
# Method in brief: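 Value is trapezoidal AUC over recordings on days 5, 7, 9 and 12 of the well-mean fraction of spikes falling in single-electrode bursts; rat cortical cultures exposed continuously from plating, treatment renewed DIV 5 and 9, fitted downward against DMSO.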
# [9] = CCTE_Shafer_MEA_dev_active_electrodes_number: CCTE's Neural Network Formation Assay for Number of Active Electrodes, Shafer Lab (AID 2284040; active means hit-call score of the fitted dose curve at least 0.9, where 1 is the maximum;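 further: potency for loss of active electrodes versus DMSO so lower counts are hits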)
# Method in brief: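 Counts electrodes per well firing at least 5 spikes/min, recorded on days 5, 7, 9 and 12 in rat cortical cultures dosed continuously from plating (treatment refreshed DIV 5, 9). Value is the area under the curve over recordings, fitted downward relative to DMSO.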
# [10] = CCTE_Shafer_MEA_dev_burst_rate: CCTE's Neural Network Formation Assay for Burst Rate, Shafer Lab (AID 2284042)
# Method in brief: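 Exposure ran continuously over 12 days of network development in rat cortical cultures, with compound refreshed during full media changes on DIV 5 and 9. Single-electrode bursts per recording time, well-mean over active electrodes, trapezoidal AUC across days 5–12, fitted downward relative to DMSO.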
# [11] = CCTE_Shafer_MEA_dev_bursting_electrodes_number: CCTE's Neural Network Formation Assay for Number of Bursting Electrodes, Shafer Lab (AID 2284043; active means hit-call score of the fitted dose curve at least 0.9, where 1 is the maximum;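 further: potency is for loss of bursting electrodes relative to DMSO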)
# Method in brief: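 Number of electrodes reaching ≥1 burst every 2 min was recorded at DIV 5, 7, 9 and 12 and collapsed as trapezoidal area under the curve. Cultures were rat cortical neurons on MEA plates, dosed continuously from plating with medium and treatment refreshed on DIV 5 and 9.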
# [12] = CCTE_Shafer_MEA_dev_per_burst_interspike_interval: CCTE's Neural Network Formation Assay for Burst Interspike Interval, Shafer Lab (AID 2284044)
# Method in brief: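 Primary rat cortical neurons on 48-well MEA plates, exposed from day 0 through day 12, treatment renewed at DIV 5 and 9. Within-burst interspike interval recorded days 5, 7, 9, 12, well-averaged, summarised as AUC; negative fit versus DMSO.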
# [13] = CCTE_Shafer_MEA_dev_burst_duration_mean: CCTE's Neural Network Formation Assay for Mean Burst Duration, Shafer Lab (AID 2284045)
# Method in brief: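 Mean single-electrode burst duration (first to last spike), averaged over bursting electrodes per well, then integrated as area-under-curve across recordings at days 5, 7, 9 and 12. Rat cortical cultures on MEAs, compound present from plating, refreshed at feeds.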
# [14] = CCTE_Shafer_MEA_dev_interburst_interval_mean: CCTE's Neural Network Formation Assay for Mean Interburst Interval, Shafer Lab (AID 2284046);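 further: well-mean interburst interval of bursting electrodes as AUC over four recording days; curve fitted for decrease in interburst interval relative to DMSO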
# Method in brief: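 Primary rat cortical neurons on PEI-coated 48-well MEA plates (laminin added with cells at plating) (16 electrodes/well), exposed from plating day 0 with renewal at DIV 5 and 9. Mean inter-burst interval averaged over bursting electrodes, AUC across days 5, 7, 9, 12; DMSO baseline.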
# [15] = CCTE_Shafer_MEA_dev_inter_network_spike_interval_mean: CCTE's Neural Network Formation Assay for Mean Inter-network Spike Interval, Shafer Lab (AID 2284047)
# Method in brief: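 Mean time between consecutive network-spike peaks, recorded extracellularly (adaptive spike detection) on DIV 5, 7, 9 and 12, summarized as trapezoidal AUC. Rat cortical cultures on MEAs dosed continuously days 0–12, re-dosed at feeds; loss-of-signal fit relative to DMSO.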
# [16] = CCTE_Shafer_MEA_dev_network_spike_number: CCTE's Neural Network Formation Assay for Number of Network Spikes, Shafer Lab (AID 2284048);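 further: synchronized bursts across electrodes counted on days 5 7 9 12 and integrated as AUC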
# Method in brief: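 Number of network spikes (coordinated firing across electrodes) recorded on days 5, 7, 9 and 12 and summarised as area under the curve. Rat cortical cultures on MEA, continuous compound exposure with full medium/treatment exchange at DIV 5 and 9.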
# [17] = CCTE_Shafer_MEA_dev_spike_duration_mean: CCTE's Neural Network Formation Assay for Mean Spike Duration, Shafer Lab (AID 2284051);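 further: mean network spike duration pooled as area under curve over DIV 5 to 12 recordings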
# Method in brief: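 Spontaneous activity was recorded on days 5, 7, 9 and 12 from rat cortical cultures grown on microelectrode arrays and dosed continuously from day 0, with media and compound renewed after the DIV 5 and 9 recordings. Network-spike duration was collapsed by area under the curve.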
# [18] = CCTE_Shafer_MEA_dev_network_spike_duration_std: CCTE's Neural Network Formation Assay for Standard Deviation of Network Spike Duration, Shafer Lab (AID 2284052);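 further: hits are decreases in network spike duration SD versus DMSO vehicle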
# Method in brief: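 Network spike duration variability was collapsed across recordings on days 5, 7, 9 and 12 by trapezoidal area-under-curve and fitted downward against DMSO. Cultures were rat cortical neurons on PEI-coated MEA plates, dosed continuously from plating, refed with compound DIV 5/9.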
# [19] = CCTE_Shafer_MEA_dev_per_network_spike_spike_number_mean: CCTE's Neural Network Formation Assay for Mean Number of Spikes in a Network Spike, Shafer Lab (AID 2284053)
# Method in brief: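 Mean spike count within each network spike, taken in a 0.05 s window at its peak, was recorded on days 5, 7, 9 and 12 and integrated as trapezoidal area under the curve. Rat cortical cultures on MEA plates received continuous compound from day 0, refreshed at medium changes on DIV 5 and 9.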
# [20] = CCTE_Shafer_MEA_dev_per_network_spike_spike_percent: CCTE's Neural Network Formation Assay for Percent of Spikes in a Network Spike, Shafer Lab (AID 2284054)
# Method in brief: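 Metric: fraction of spikes falling in a 0.05 s window at network-spike peaks. Recordings were made on days 5, 7, 9 and 12 and collapsed by trapezoidal AUC. Cultures were rat cortical neurons on MEA plates, dosed continuously from plating, re-dosed at media changes.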
# [21] = CCTE_Shafer_MEA_dev_LDH: CCTE's Lactate Dehydrogenase Assay for Cytotoxicity in the Neural Network Formation Assay, Shafer Lab (AID 2284068; active means hit-call score of the fitted dose curve at least 0.9, where 1 is the maximum;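 further: exposure for twelve days from plating with re-dosing on DIV 5 and 9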)
# Method in brief: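 Primary rat cortical neurons were cultured on PEI-coated MEA plates and exposed from plating through day 12, with compound renewed at medium changes on DIV 5 and 9. LDH activity was read spectrophotometrically; loss of signal versus DMSO indicates reduced viability.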
# [22] = CCTE_Shafer_MEA_dev_AB: CCTE's Alamar Blue Assay for Cytotoxicity in the Neural Network Formation Assay, Shafer Lab (AID 2284083; active means hit-call score of the fitted dose curve at least 0.9, where 1 is the maximum;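 further: resazurin reduction fluorescence as viability of cultured neurons; twelve days of exposure from plating with re-dosing on DIV 5 and 9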)
# Method in brief: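 Resazurin fluorescence, relative to DMSO, gauges viability after twelve days of exposure that began at plating of rat cortical neurons (1.5 x 10^5 cells/well, 48-well MEA); treatment renewed with full medium exchange on DIV 5 and 9.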
# [23] = CCTE_Shafer_MEA_dev_mutual_information_norm: CCTE's Neural Network Formation Assay for Mutual Information Normalization, Shafer Lab (AID 2284091)
# Method in brief: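 Shared information across electrodes, tracked on days 5, 7, 9 and 12 of network development and collapsed as trapezoidal area under the curve. Rat cortical cultures were treated continuously from plating, with treatment renewed at feeds on DIV 5 and 9; DMSO baseline, negative-direction fit.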
# [24] = CCTE_Shafer_MEA_dev_correlation_coefficient_mean: CCTE's Neural Network Formation Assay for Mean Correlation Coefficient, Shafer Lab (AID 2284093)
# Method in brief: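 Primary rat cortical neurons on PEI-coated 48-well MEA plates (16 electrodes/well) were exposed from plating day 0 through DIV12, with compound renewed at DIV5 and 9. Pairwise spike correlations were averaged per well; trapezoidal AUC across DIV5, 7, 9, 12.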
# [25] = UKN2_HCS_IMR90_neural_migration: University of Konstanz (UKN) Leist Lab Neural Crest Cell Migration Assay in human induced IMR90 Pluripotent Stem Cells (UKN2) (AID 2284204); details: actives raise or lower the signal
# Method in brief: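 High-content imaging of calcein-AM and Hoechst stained cells quantifies migration into a stopper-defined gap after 24 h compound exposure. Neural crest cells from IMR90 iPSC migrated 24 h in EGF/FGF N2-S medium before dosing; DMSO baseline.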
# [26] = IUF_NPC1b_proliferation_BrdU_72hr: Leibniz Research Institute for Environmental Medicine (IUF) 72-hour Neural Progenitor Cell Bromodeoxyuridine (BrdU) Proliferation Assay (NPC1b) (AID 2284207)
# Method in brief: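 Human fetal cortex-derived (GW 16-19) neural progenitor spheres, 0.25-0.35 mm, one per well in EGF/FGF proliferation medium, exposed to compound for 72 h at 37C, pH 7.2-7.6. BrdU incorporation over the final 16 h read by luminescence ELISA, relative to DMSO.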
# [27] = IUF_NPC1a_proliferation_area_72hr: Leibniz Research Institute for Environmental Medicine (IUF) 72-hour Neural Progenitor Cell Proliferation Area Assay (NPC1a) (AID 2284208)
# Method in brief: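 Single 0.25–0.35 mm human fetal neural progenitor spheres in proliferation medium with EGF and FGF, exposed 72 h from plating without renewal at 37C, pH 7.2-7.6. Sphere area growth measured by automated phase-contrast imaging, relative to DMSO.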
# [28] = IUF_NPC1_viability_72hr: Viability Assessment at 72 hours in the Leibniz Research Institute for Environmental Medicine (IUF) Neural Progenitor Cell Proliferation Assay (NPC1) (AID 2284209)
# Method in brief: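 Spheres of primary human neural progenitors were plated singly in proliferation medium and treated for 72 h. Mitochondrial reduction of resazurin was then measured by fluorescence and analysed against DMSO controls.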
# Chain of Cellular tumor antigen p53 (Homo sapiens) (P04637 whole entry, looked up): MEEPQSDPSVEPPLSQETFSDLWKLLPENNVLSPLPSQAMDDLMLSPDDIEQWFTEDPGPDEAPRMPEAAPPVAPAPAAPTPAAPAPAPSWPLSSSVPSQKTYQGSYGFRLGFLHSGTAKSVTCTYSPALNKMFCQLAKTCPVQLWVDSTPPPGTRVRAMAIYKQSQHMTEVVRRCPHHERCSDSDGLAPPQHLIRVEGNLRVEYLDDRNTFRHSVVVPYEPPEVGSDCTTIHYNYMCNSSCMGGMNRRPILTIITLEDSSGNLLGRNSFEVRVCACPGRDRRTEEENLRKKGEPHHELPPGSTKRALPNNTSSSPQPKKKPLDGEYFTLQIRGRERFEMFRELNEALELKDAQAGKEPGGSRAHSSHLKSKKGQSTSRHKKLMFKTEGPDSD
structure (smiles),measurement,setting,value
[Cl-].[Cl-].[NH2-].[NH2-].[Pt+4],outcome,[1],inactive
same,outcome,[2],inactive
same,outcome,[3],inactive
same,outcome,[4],inactive
same,outcome,[5],inactive
same,outcome,[6],inactive
same,outcome,[7],inactive
same,outcome,[8],inactive
same,AC50,[9],10.4 µM (active)
same,outcome,[10],inactive
same,AC50,[11],5.08 µM (active)
same,outcome,[12],inactive
same,outcome,[13],inactive
same,outcome,[14],inactive
same,outcome,[15],inactive
same,outcome,[16],inactive
same,outcome,[17],inactive
same,outcome,[18],inactive
same,outcome,[19],inactive
same,outcome,[20],inactive
same,AC50,[21],81 µM (active)
same,outcome,[22],inactive
same,outcome,[23],inactive
same,outcome,[24],inactive
same,outcome,[25],inactive
same,AC50,[26],5.68 µM (active)
same,AC50,[27],34.9 µM (active)
same,outcome,[28],inactive
